Active and inactive are the calls of the source.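 The calls were made as follows, unless noted: active = z-score of at least 1.8 in each of two replicates, scored against plate mean and spread of sample wells; inactive = the rest.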
Legend:
[1] = MELAS cybrid and Rieske KO viability enhancers – cell-based, MELAS cybrids, Rieske KO mouse fibroblasts, CellTiter-Glo, primary screen (AID 1508586;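 active = mean z-score across replicates of 1.96 or higher in either the MELAS or the Rieske mutant cell line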;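 also: test concentration not given here; z relative to plate mean and SD of compound and empty wells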); details: low glucose
[2] = galactose survival enhancers in mitochondrial complex I cybrids – cell-based, galactose medium, ATP luminescence, primary screen (AID 1645843); details: complex I mutant cybrid cells, 72 h, stronger effect = higher value;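 also: positive z means more ATP and so rescue of galactose-driven cybrid death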
[3] = MELAS cybrid survival, CellTiter-Glo 48 h, stronger effect = higher value
[4] = Rieske KO mouse fibroblast survival, CellTiter-Glo 72 h

SMILES	z-score [1, 3]	z-score [1, 4]	z-score [2]
Cc1nn(C)cc1CNc1cc(C(=O)NCc2cn3ccccc3n2)cc(S(=O)(=O)NC(C)C)c1	-0.236 (inactive)	-0.702	-0.11 (inactive)
COC(=O)c1c(NC(=O)c2cccnc2)c2cc(NCc3ccc4c(c3)CCO4)cnc2n1CC(C)C	-0.55	3.72	-1.61 (inactive)
CC(C)CCNc1cc(C(=O)N[C@H]2CCCCNC2=O)cc(S(=O)(=O)NC(C)C)c1	-0.205 (inactive)	0.262	-0.51 (inactive)
COc1cc(CN2CC(=O)N(CC3CCOCC3)CC(OCc3ccccn3)C2)cc2c1OCO2 (stereo not given)	-0.369	4.95	-1.33 (inactive)
COC(=O)c1c(NC(=O)C2CCOC2)c2cc(NC(C)CO)cnc2n1CCCc1ccccc1 (stereo not given)	-1.11 (inactive)	1.02	-0.185 (inactive)
